Data reported in PubChem BioAssay AID504882 (Broad Institute, 2011).
The campaign covered roughly 1,200 compounds. About 290 (24%) were called active. Roughly 9% stayed inconclusive and do not appear here. How the calls were made is not given here. Only a sample is shown. Measured potencies and affinities stand elsewhere.

Assay: cytotoxicity in EBV lymphoblastoid cells, dose response, cytotoxicity control, cell-based, plate reader, cherry-picks, set 2 (AID 504882)
Conditions: EBV lymphoblastoid cells (LCL) viability; series mostly up to 19.5 µM

| SMILES | outcome |
| --- | --- |
| O=C1c2ccccc2C(O)N1Cc1ccccc1 (stereo not given) | inactive |
| Nc1ncnc2c1c(-c1ccc(Oc3ccccc3)cc1)cn2C1CCCC1 | inactive |
| CN1CCN(C(=O)C2=C[C@@H](C(C)(C)C)C[C@@H](OCc3ccc(CO)cc3)O2)CC1 | inactive |
| COc1ccc(C(CNC(=O)Nc2ccccc2)N2CCN(C)CC2)cc1 (stereo not given) | inactive |
| CC1CN(c2cc(=O)n(-c3ccccc3)c(=O)[nH]2)CC(C)O1 (stereo not given) | inactive |
| N#CCCn1cc(C(=O)Nc2ccccn2)c(-c2ccccc2)n1 | inactive |
| Cc1ccc(NC(=O)C(=O)Nc2ccccn2)cc1 | inactive |
| O=C(Nc1ccccn1)NC1CCCCC1 | inactive |
| COc1ccc(OCC(=O)Nc2nccs2)cc1 | inactive |
| O=[N+]([O-])c1ccc(N2CCN(Cc3cccc([N+](=O)[O-])c3)CC2)cc1 | inactive |
| Cc1ccc(C2=C/C(=C\c3cccnc3)C(=O)O2)cc1 | inactive |
| CCOc1ccc(N(C(C)C(=O)N2CCCCCC2)S(C)(=O)=O)cc1 (stereo not given) | inactive |
| CCN(CC)c1ccc(NC(=O)c2cccc(F)c2)c(C)c1 | inactive |
| Cn1ncc(Cl)c1C(=O)NC1CCCC1 | inactive |
| CN(C)c1cccc(C(=O)N/N=C/c2ccccc2F)c1 | inactive |
| COCCn1c(SCC(=O)N2CCc3ccccc32)nc2c(c1=O)SC(C)C2 (stereo not given) | inactive |
| Cc1cc(C)n(C2CCCCC2OC(=O)c2ccccc2F)n1 (stereo not given) | inactive |
| O=C(c1ccc(Cl)cc1)N1CCN(CCOc2ccccc2)CC1 | inactive |
| CNC(=S)N1N=C(c2cccs2)CC1c1ccc(F)cc1 (stereo not given) | inactive |
| O=C1OCCC1Sc1nnc(-c2ccc(Cl)cc2Cl)o1 (stereo not given) | inactive |
| CCCC(=O)C1=C(O)C(C(=O)OC)C(C)(C)CC1=Nc1ccncc1 (stereo not given) | inactive |
| Cc1cc(C(=O)COC(=O)c2ccc[nH]c2=O)c(C)n1-c1ccccc1 | inactive |

| SMILES | outcome |
| --- | --- |
| COc1ccc(S(=O)(=O)N2CCOCC2)cc1NC(=O)COC(=O)CCS(=O)(=O)c1ccc(C)cc1 | inactive |
| O=C(O)CCc1nc(-c2ccc(Cl)cc2)no1 | inactive |
| NC(=O)c1sc2nc3c(c(-c4cccs4)c2c1N)CCCCC3 | inactive |
| O=C1CC(c2cccs2)Cc2nc(NC(=O)C3CC3)ncc21 (stereo not given) | inactive |
| O=C(Nc1ccc(Br)cc1)C1CC(O)CN1C(=O)OCc1ccccc1 (stereo not given) | inactive |
| CC(CN1CCCCC1)OC(=O)c1ccc2c(c1)OCO2 (stereo not given) | inactive |
| COC(=O)C1=C(C(=O)c2ccccc2)C(c2ccccc2)n2nnnc2N1 (stereo not given) | inactive |
| Cc1ccc(NC(=O)/C=N/OCC(=O)NCc2ccccc2Cl)cc1 | inactive |
| Cc1cc(N)nc(=O)n1C1CC(O)C(CO)O1 (stereo not given) | inactive |
| CCOC(=O)/C=C(\C)Sc1cc(=O)oc2ccccc12 | inactive |
| COc1ccc(S(=O)(=O)N2CCCCCC2)cc1C(=O)OCc1cccc(OC)c1OC | inactive |
| CCCNC(=O)N1CCN(S(=O)(=O)c2ccc(C)c(C)c2)CC1 | inactive |
| Cc1ccc(-n2nc(C(=O)NCc3ccc(C)o3)c3c4ccccc4n(C)c3c2=O)cc1 | inactive |
| COc1ccc(OC)c(CCNC(=O)CCn2nc(C)c3c(C)n(-c4ccccc4)nc3c2=O)c1 | inactive |
| Cn1cc(CC(=O)NCCCN2CCCC2)c2ccccc21 | inactive |
| CCOC(=O)N1CCC(NC(=O)C2CCCN(Cc3nc(-c4cccc(Cl)c4)oc3C)C2)CC1 (stereo not given) | inactive |
| O=C(CN1C(=O)c2ccccc2S1(=O)=O)c1ccccc1 | inactive |
| NC(=O)OCC(COC(N)=O)c1ccccc1 | inactive |
| COc1ccc(-n2cnc3c(cnn3CCC#N)c2=N)cc1 | inactive |
| O=C(NC1CCCCC1)N1CCN(c2ccc([N+](=O)[O-])cc2)CC1 | inactive |
| COc1ccc(CCNC(=O)c2nnn(-c3ccc4c(c3)OCCO4)c2N)cc1OC | inactive |
| Cc1ccccc1-n1nc(C)c2cc(C(=O)NC3CC3)sc21 | inactive |

| SMILES | outcome |
| --- | --- |
| CC1CCN(CCOc2ccc(C(=O)c3ccccc3)cc2)CC1 | inactive |
| O=C(Cn1ccc(C(F)(F)F)n1)Nc1cccc(S(=O)(=O)N2CCCCC2)c1 | inactive |
| O=C1C2CCCN2c2ccc(S(=O)(=O)N3CCOCC3)cc2N1Cc1ccccc1F (stereo not given) | inactive |
| Cn1c(CC(=O)Nc2ccc(F)cc2)nnc1SCC(=O)Nc1nncs1 | inactive |
| Cc1ccccc1N(C(=O)c1snc(C(N)=O)c1N)C(C(=O)NC1CCCCC1)c1ccc(O)cc1 (stereo not given) | inactive |
| N#CCN(N=Nc1ccccc1)c1ccccc1 | inactive |
| COC(=O)c1ccc(/C=C(/NC(=O)c2ccccc2)C(=O)N2CCOCC2)cc1 | inactive |
| Cc1cc(/C=C2\Cc3ccccc3C2=O)c(C)n1-c1ccccc1 | inactive |
| Cc1ccc(CCNC(=O)CCc2nc3ccccc3[nH]2)cc1 | inactive |
| CC(=O)Nc1ccc(OCC(O)CNC(C)C)cc1 (stereo not given) | inactive |
| CC1=C(C)C(OCCCl)N(c2cc(O)c(Cl)cc2F)C1=O (stereo not given) | inactive |
| O=C(O)c1cccc(NC(=O)c2cn(-c3ccccc3)nc2-c2ccc(F)cc2)c1 | inactive |
| N/C(=N\OC(=O)c1cccc(Br)c1)c1ccccn1 | inactive |
| C/C(=N/NC(=O)c1cc(C2CC2)[nH]n1)c1cccs1 | inactive |
| Cc1cc(C(=O)CSc2nnc(-c3cccs3)o2)c(C)n1-c1ccccc1 | inactive |
| CN(Cc1ccc(F)cc1)C(=O)CN1CCN(S(=O)(=O)c2ccc3c(c2)OCCCO3)CC1 | inactive |
| COc1cc(N(C)C)c([N+](=O)[O-])cc1C(=O)N1CCN(Cc2ccccc2)CC1 | inactive |
| COc1ccc(CCNC(=O)CSc2ccsc2[N+](=O)[O-])cc1OC | inactive |
| CCOc1ccc(NC(=O)Cn2cc(C(=O)CC)c3ccccc32)cc1 | inactive |
| O=C(NC(Cc1c[nH]c2ccccc12)C(=O)Nc1ccc(F)c([N+](=O)[O-])c1)c1cccs1 (stereo not given) | inactive |
| COc1ccc(/C=N/Nc2cc(OC)ncn2)cc1 | inactive |
| Cc1ccc(C)c(S(=O)(=O)N2CCN(CC(=O)N3CCc4ccccc4C3)CC2)c1 | inactive |

| SMILES | outcome |
| --- | --- |
| Cc1ccc(NC(=S)Nc2cccc(S(=O)(=O)Nc3c(C)n(C)n(-c4ccccc4)c3=O)c2)cc1 | inactive |
| O=C1N[C@@H](Cc2c[nH]c3ccccc23)COC(=O)[C@H](Cc2ccc(F)cc2)C/C=C\C[C@H]1CC(=O)N(CCO)Cc1ccccc1 | inactive |
| O=C(Nc1ccc(N2CCOCC2)cc1)c1cnccn1 | inactive |
| O=C(Nc1ccc(CN2CCOCC2)cc1)c1cc2ccccn2n1 | inactive |
| CSc1nc(N)nc(SCC(=O)C23CC4CC(CC(C4)C2)C3)c1C#N | inactive |
| COc1ccc(C2CC(C(F)(F)F)n3ncc(C(=O)NCc4cccnc4)c3N2)cc1OC (stereo not given) | inactive |
| O=C(CN1C(=O)c2ccccc2C1=O)NNC1=NS(=O)(=O)c2ccccc21 | inactive |
| CCOc1cccc(CNc2nnnn2C)c1 | inactive |
| COc1ccc(/C=C/c2nc3ccccc3c(=O)o2)cc1 | inactive |
| CCCC(=O)NCCCc1nc2ccccc2n1C | inactive |
| Nc1nc2ccccc2n1C(=O)c1ccccc1 | inactive |
| CC(C)(C)n1nc(-c2ccc(Cl)cc2)c2c(N)ncnc21 | inactive |
| O=C(CCNc1cccc(F)c1)c1cc2ccccc2o1 | inactive |
| CCc1cc(=O)oc2c(CNCc3c(F)cccc3Cl)c(O)ccc12 | inactive |
| Cc1cc(N2CCCC2=O)cc(C)c1S(=O)(=O)Nc1c(C)nn(C)c1C | inactive |
| O=C(C=C1SCCS1)/C=C/c1ccco1 | inactive |
| CC(C)(C)c1ccc(C(=O)Nc2nnc(SCC(=O)NCC3CCCO3)s2)cc1 (stereo not given) | inactive |
| Cc1cc(NC(=O)CSc2ccnc(=O)[nH]2)no1 | inactive |
| CC(C)Cc1ccc([C@H](C)C(=O)O)cc1 | inactive |
| CS(=O)(=O)N(CC(=O)Nc1ccc(F)cc1F)C1CCCCC1 | inactive |
| O=C1CCC(C(=O)N2CCCCCC2)CN1CCc1ccc(Cl)cc1 (stereo not given) | inactive |
| S=C1SCN(Cc2ccccc2)CN1Cc1ccco1 | inactive |

| SMILES | outcome |
| --- | --- |
| O=C1/C(=C/c2cccnc2)SC(=S)N1Cc1ccco1 | inactive |
| CC(C)NC(=O)N(C)C[C@H]1Oc2c(NC(=O)Nc3ccc4c(c3)OCO4)cccc2C(=O)N([C@H](C)CO)C[C@@H]1C | inactive |
| O=C1CCCN2N=C(SCC(=O)Nc3ccc(Br)cc3)SC2=N1 | inactive |
| COc1ccc(S(=O)(=O)NCCc2csc(-c3cccnc3)n2)cc1 | inactive |
| CC1Cc2ccccc2N1c1ncnc(N)c1[N+](=O)[O-] (stereo not given) | inactive |
| CC(=O)Nc1ccc(NC(=O)C(c2ccccc2)c2ccccc2)cc1 | inactive |
| O=C(Cc1ccc(Cl)cc1)NCC(=O)N1CCCCC1 | inactive |
| CCOC(=O)c1cn2nc(N3CCCC3)ccc2n1 | inactive |
| COc1cc(/C=N/NC(=O)c2cc(C34CC5CC(CC(C5)C3)C4)[nH]n2)ccc1O | inactive |
| COc1cc2cc(C(=O)Nc3ccc4c(c3)OCCO4)[nH]c2cc1OC | inactive |
| O=C(Nc1cc(S(=O)(=O)N2CCOCC2)ccc1Cl)c1ccncc1 | inactive |
| COC(=O)[C@H](C)[C@H]1C[C@]1(C)[C@H](NC(=O)OCc1ccccc1)c1ccccc1 | inactive |
| COc1ccccc1N1CCN(CCCNC(=O)C2CCCN(c3ncnc4c3nc3n4CCCCC3)C2)CC1 (stereo not given) | inactive |
| Cc1ccsc1/C=N/NC(=O)c1ccc2c(c1)OCCO2 | inactive |
| CC(=O)c1c(C)[nH]c(C(=O)Nc2ccc(C)cn2)c1C | inactive |
| CCOC(=O)c1sc(NC(=O)CNCc2ccccn2)c(C(=O)OCC)c1C | inactive |
| Cc1cccn2c(=O)c(C=NCCO)c(NCc3ccco3)nc12 | inactive |
| Clc1ccccc1C1=Nn2c(nnc2-c2ccncc2)SC1 | inactive |
| Cc1ccc(C(=O)Nc2cccc(C(F)(F)F)c2)cc1Nc1ncnc2nc[nH]c12 | inactive |
| c1cncc(CNc2ncnc3ccc(-c4ccoc4)cc23)c1 | inactive |
| Cc1sc2ncn(CC(=O)N3CCC(C(N)=O)CC3)c(=O)c2c1S(=O)(=O)N1CCOCC1 | inactive |
| Cc1ccc(N2CCN(C3=NC(=O)/C(=C\c4cn[nH]c4-c4ccccc4)S3)CC2)cc1 | inactive |
